# Experimental data as given in the supplement of paper PMC9694430.
# Assays:
# Test in all cases: thermal shift delta Tm vs DMSO control; higher = stronger stabilization (binding)
# Details in all cases: 12.5 µM; protein concentration 2 µM
# [1] = tested on: LOC_OS01G01410-cb001
# Method in brief: (§1)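 Rice kinase domain constructs, made in E. coli and purified, were placed in 96-well plates at 2 μM in 19.5 μl of 100 mM potassium phosphate pH 7.5, 150 mM NaCl, 10% glycerol and 5 × SYPRO Orange, with compound in DMSO. A temperature ramp from 25°C to 95°C at 0.05°C/s was used for differential scanning fluorimetry. The melting temperature shift is a triplicate mean compared with DMSO-only protein, derived from Boltzmann fits.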
# [2] = tested on: LOC_OS01G02750-cb003
# Method in brief: as §1
# [3] = tested on: LOC_OS01G10900-cb004
# Method in brief: as §1
# [4] = tested on: LOC_OS01G13800-cb001
# Method in brief: as §1
# [5] = tested on: LOC_OS01G14860-cb001
# Method in brief: as §1
# [6] = tested on: LOC_OS01G21960-cb002
# Method in brief: as §1
# [7] = tested on: LOC_OS01G39600-cb002
# Method in brief: as §1
# [8] = tested on: LOC_OS01G48390-cb002
# Method in brief: as §1
# [9] = tested on: LOC_OS01G51400-cb002
# Method in brief: as §1
# [10] = tested on: T1, LOC_OS01G52050-cb004
# T1 sequence (whole entry): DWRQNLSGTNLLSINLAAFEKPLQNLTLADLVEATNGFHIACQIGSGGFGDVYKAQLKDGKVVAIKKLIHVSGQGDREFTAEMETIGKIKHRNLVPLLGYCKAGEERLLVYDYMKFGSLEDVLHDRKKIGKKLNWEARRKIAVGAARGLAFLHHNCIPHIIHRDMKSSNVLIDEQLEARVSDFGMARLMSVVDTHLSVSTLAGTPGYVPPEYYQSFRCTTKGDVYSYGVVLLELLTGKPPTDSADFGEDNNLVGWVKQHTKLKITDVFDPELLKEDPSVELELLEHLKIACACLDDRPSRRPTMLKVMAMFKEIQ
# Method in brief: as §1
# [11] = tested on: LOC_OS01G57100-cb003
# Method in brief: as §1
# [12] = tested on: LOC_OS01G60330-cb001
# Method in brief: as §1
# [13] = tested on: LOC_OS01G60700-cb002
# Method in brief: as §1
# [14] = tested on: LOC_OS01G63280-cb003
# Method in brief: as §1
# [15] = tested on: LOC_OS01G67340-cb003
# Method in brief: as §1
# [16] = tested on: LOC_OS01G70970-cb002
# Method in brief: as §1
# [17] = tested on: LOC_OS02G07810-cb001
# Method in brief: as §1
# [18] = tested on: LOC_OS02G08530-cb003
# Method in brief: as §1
# [19] = tested on: LOC_OS02G14120-cb001
# Method in brief: as §1
# [20] = tested on: LOC_OS02G17970-cb001
# Method in brief: as §1
# 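Also: purified Escherichia coli-expressed rice kinase domain construct.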
SMILES,thermal shift delta Tm [1] [°C],thermal shift delta Tm [2] [°C],thermal shift delta Tm [3] [°C],thermal shift delta Tm [4] [°C],thermal shift delta Tm [5] [°C],thermal shift delta Tm [6] [°C],thermal shift delta Tm [7] [°C],thermal shift delta Tm [8] [°C],thermal shift delta Tm [9] [°C],thermal shift delta Tm [10] [°C],thermal shift delta Tm [11] [°C],thermal shift delta Tm [12] [°C],thermal shift delta Tm [13] [°C],thermal shift delta Tm [14] [°C],thermal shift delta Tm [15] [°C],thermal shift delta Tm [16] [°C],thermal shift delta Tm [17] [°C],thermal shift delta Tm [18] [°C],thermal shift delta Tm [19] [°C],thermal shift delta Tm [20] [°C]
Cc1nc(Nc2n[nH]c3c2CN(C(=O)N[C@H](CN(C)C)c2ccccc2)C3(C)C)c2sccc2n1,0.37,2.46,0.23,-0.4,4.22,2.47,0.6,0.23,0.28,0.94,0.61,-0.15,1.34,0.55,0.06,0.38,0.99,2.37,0.4,0.96
OC1CCC(Oc2cccc3cnc(Nc4ccc5nc[nH]c5c4)nc23)CC1 (stereo not given),5.55,6.21,1.42,0.31,7.5,4.16,10.3,5.98,1.07,3.63,1.84,13.9,-0.02,4.52,5.84,8.36,-0.24,4.55,11.4,0.06
Cn1cnc(N)c2ncnc1-2 [3-Methyladenine (3-MA)],0.6,5.26,0.17,-0.02,-0.3,0.32,0.46,1.12,0.76,0.09,1.89,1.27,0.77,0.22,-0.29,0.22,0.96,1.08,0.61,0.34
CN1CCN(C2CCN(C(=O)Nc3cc(Oc4ccc(NC(=O)C5(C(=O)Nc6ccc(F)cc6)CC5)c(F)c4)ccn3)CC2)CC1 [Golvatinib (E7050)],-0.03,1.21,0.95,0.07,0.62,0.11,0.93,2.98,0.51,0.09,0.49,0.6,1.6,0.78,0.24,0.6,0.4,0.79,0.6,2.14
"Nc1cc(C(F)(F)F)c(-c2cc(N3CCOCC3)nc(N3CCOCC3)n2)cn1 [Buparlisib (BKM120, NVP-BKM120)]",0.58,0.22,0.31,0.04,0.19,0.6,0.55,0.7,0.92,0.06,2.16,0.57,1.2,0.16,0.47,0.27,1.48,0.84,0.46,0.37
O=C(NOCCO)c1ccc2cncn2c1Nc1ccc(I)cc1F,1.18,5.7,1.31,1.55,3.41,0.59,-0.21,1.12,0.54,0.41,1.19,-0.56,0.86,0.2,-0.68,-0.05,1.14,0.47,-1.25,1.62
CCCS(=O)(=O)Nc1ccc(F)c(C(=O)c2c[nH]c3ncc(Cl)cc23)c1F,2.48,2.88,1.45,-0.05,0.85,0.52,2.73,3.29,0.32,1.3,0.54,2.26,1.16,5.8,-0.05,2.74,1.49,0.84,1.51,0.28
CNC(=O)c1ccc(-c2cnc3ncc(Cc4ccc5ncccc5c4)n3n2)cc1F,0.07,0.51,0.48,-0.08,0.29,0.73,-0.03,0.24,-0.03,0.32,0.49,-0.8,0.39,0.07,0.32,-0.18,0.83,0.3,-0.02,0.26
C[C@@H](NC(=O)c1ncnc(N)c1Cl)c1ncc(C(=O)Nc2cc(C(F)(F)F)c(Cl)cn2)s1,1.26,1.15,2.82,-0.27,0.84,0.73,-1.6,2.52,0.56,0.43,0.35,1.01,1.42,1.75,0.42,0.8,0.35,0.67,0.58,0.7
Nc1cccc(-c2cc3c(Oc4cccc(O)c4)ncnc3[nH]2)c1,2.64,1.81,1.53,0.59,4.88,1.92,3.68,2.32,0.45,2.13,2.04,0.91,1.51,2.09,0.65,0.81,1.59,1.94,5.81,0.97
CC(=O)Nc1nc(C)c(-c2ccc(Cl)c(S(=O)(=O)NCCO)c2)s1,0.98,1.63,1.52,0.63,0.16,1.07,-0.18,0.24,0.16,0.93,1.34,1.21,0.76,0.53,0.18,0.09,1.61,0.77,1.19,0.97
O=C1Nc2ccccc2/C1=C1/Nc2ccccc2C1=O [Indirubin],1.5,-0.12,3.43,-0.14,3.18,0.67,-4.22,0.94,0.43,0.55,0.93,1.8,2.12,0.55,0.71,0.76,1.4,1.85,-0.51,0.97
